# NPC1 prom act: qHTS Assay for NPC1 Promoter Activators | AID 485313, 2010 | Potency, µM (doses to about 9.22 µM), inactives show at the highest dose activation, usual class: activators | Huh7 NPC1 promoter luciferase reporter, 24 h | 320,000 tested, 2.4% active; note: % of control where 0% means no effect; nearly all actives have a fitted effect of over 60% in size
#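 Readout is luciferase luminescence, reflecting NPC1 promoter activation in stably transfected Huh7 cells after 24 h compound exposure at 37 °C in reduced-serum medium with 10% FBS.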
# KinaseGlo FLuc: Counterscreen for Luciferase (Kinase-Glo TM) Inhibition; Luciferin 4-monooxygenase (Photuris pensylvanica), Q27757; Kinase-Glo luciferase, ATP luminescence, 8 min; Potency, µM (doses to about 38.3 µM), inactives show at the top dose activity change, negative = inhibition, actives largely listed as inhibitors; 200,000 tested, 0.28% active; note: % is set by controls: 0 for no effect and ±100 for the full control effect; nearly all actives have a fitted effect of over 60% in size
#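 Luminescence was the read-out, taken after 8-minute incubation at ambient temperature. Luciferase turned over luciferin with 10 uM ATP in imidazole pH 7.2 buffer containing KCl, MgCl2, Tween 20 and BSA.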
# SMN2 splice enh: qHTS Assay for Enhancers of SMN2 Splice Variant Expression; HEK293 SMN2-luciferase splicing reporter, luminescence, 30-36 h; Potency, µM (highest dose often 46.1 µM), inactives show at the top dose activity change, positive = activation, hits mostly activators; 210,000 tested, 2.8% active; AID 1458, 2008; note: % of control where 0% means no effect; nearly all actives have a fitted effect of over 55% in size
#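 HEK293 cells carry an SMN2 minigene-luciferase reporter in which exon 7 inclusion puts luciferase in frame. Cells were seeded at 2000 cells/well, attached for 10-12 hours, then exposed to compounds for 30-36 hours at 37C before ONE-Glo luminescence.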
# ELG1 genotoxic: qHTS screen for small molecules that induce genotoxicity in human embryonic kidney (HEK293T) cells expressing luciferase-tagged ELG1. 330,000 tested, 1.3% active. Potency, µM (series often up to 46 µM), inactives show at the highest dose activity change, positive = activation, actives largely listed as activators. HEK293T ELG1-luciferase reporter, luminescence, 16 h. AID 504466, 2011; note: % of control where 0% means no effect; nearly all actives have a fitted effect of over 60% in size
#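 Quantitative HTS format in 1536-well plates. HEK293T ELG1-luciferase reporter cells receive test compound and are incubated 16 hr at 37 °C, 5% CO2; ONE-Glo added, 30 min room temperature, then luminescence read.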
# Rab9 prom act: qHTS Assay for Rab9 Promoter Activators. Huh7 Rab9 promoter-luciferase reporter, luminescence, 24 h. Potency, µM (series often up to 9.22 µM), without a hit: at the highest dose activation, negative = inhibition, hits mostly activators. 320,000 tested, 2.8% active. AID 485297, 2010; note: % of control where 0% means no effect; nearly all actives have a fitted effect of over 60% in size
#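 Huh7 cells stably carrying Rab9 promoter–luciferase reporter, plated 1500 cells/well, compound added after 2 h and incubated 24 h at 37 °C; luciferase luminescence then read after 10 min with detection reagent.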
# FLuc counter: qHTS profiling assay for firefly luciferase inhibitor/activator using purifed enzyme and Km concentrations of substrates (counterscreen for miR-21 project); Potency, µM (titrated, usually from 57.5 µM), without a hit: top-dose activity change, negative = inhibition, hits mostly inhibitors; purified FLuc, Km substrates, luminescence inhibition; 360,000 tested, 6.9% active; AID 588342, 2011; Luciferin 4-monooxygenase (Photinus pyralis), P08659;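 note: plate controls were vehicle for no effect and reference inhibitor for full effect; nearly all actives have a fitted effect of over 55% in size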
# Target sequence (P08659 whole entry, looked up): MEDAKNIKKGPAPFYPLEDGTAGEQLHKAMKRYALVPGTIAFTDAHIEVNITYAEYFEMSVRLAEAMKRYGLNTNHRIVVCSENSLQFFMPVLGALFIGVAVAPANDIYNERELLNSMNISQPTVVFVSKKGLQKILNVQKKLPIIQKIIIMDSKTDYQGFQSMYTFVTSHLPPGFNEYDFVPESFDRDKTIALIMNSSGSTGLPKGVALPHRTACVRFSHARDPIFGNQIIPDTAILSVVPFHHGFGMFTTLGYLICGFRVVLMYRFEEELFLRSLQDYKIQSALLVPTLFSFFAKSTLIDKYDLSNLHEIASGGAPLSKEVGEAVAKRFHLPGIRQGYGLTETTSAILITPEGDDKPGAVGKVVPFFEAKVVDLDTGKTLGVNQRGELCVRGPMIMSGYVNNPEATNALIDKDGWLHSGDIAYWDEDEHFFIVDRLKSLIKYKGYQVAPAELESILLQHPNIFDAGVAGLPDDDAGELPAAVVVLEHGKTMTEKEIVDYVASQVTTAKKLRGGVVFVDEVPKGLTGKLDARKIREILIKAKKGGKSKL
#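 Purified P. pyralis luciferase, 10 nM final, with Km-level 10 uM D-luciferin and 10 uM ATP in 50 mM Tris acetate pH 7.5, 10 mM Mg acetate, 0.01% Tween-20, 0.05% BSA; 6-point qHTS titration about 60 µM downward; luminescence read.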
# Numbers without * were called inactive; u = inconclusive; x = no result given; [ ] = another dose, or the depositor's remark. In the library only some 7.5% were active in any assay of this set; here they are far more common. Calls come from the whole dose curve; as a rule, active = well fitted curve in the direction sought with a large enough effect; inconclusive = small, poorly fitted or top-dose-only effect, or another doubt; inactive = no such curve, though single readings can be large; an effect the other way counts as inactive or inconclusive. Potency is the fitted concentration of half-maximal effect.
SMILES,NPC1 prom act,KinaseGlo FLuc,SMN2 splice enh,ELG1 genotoxic,Rab9 prom act,FLuc counter
CCc1nnc(SCc2nc(-c3cccc(Cl)c3)oc2C)c2cc3sc(C)cc3n12,x,x,x,x,x,-2%
O=C(NC(=S)NNC(=O)c1cc2ccccc2cc1O)c1ccco1,13%,0%,-4%,3%,0%,17µM*
COc1ccc2c(c1)c(=O)oc1c(C)c(OC(C)C(=O)NCC3CCC(C(=O)O)CC3)ccc12 (stereo not given),8%,x,x,9%,5%,15µM*
Cc1nc2c3cccnc3nn2c(C)c1CCC(=O)NCc1ccccc1,x,x,1%,x,x,-5%
COc1ccc(NC(=O)c2ccc3snnc3c2)cc1OC,x,x,6%,x,x,-17%
CC(=O)Oc1ccc(/C=N/NC(=O)c2ccc(N(C)S(=O)(=O)c3ccccc3)cc2)cc1,-3%,x,x,-5%,-2%,15µM*
CCCOC(=O)c1ccc(NC(=O)COC)cc1,2%,18%,0%,u,6%,u
O=C(NNC(=O)c1ccccc1OCc1ccccc1)c1ccccc1O,-13%,x,x,6%,-20%,19µM*
O=C(COC(=O)c1cccc(S(=O)(=O)NCc2ccccc2)c1)c1ccc2c(c1)OCCO2,-2%,3%,-15%,-4%,-3%,1.3µM*
Cc1cccc(Nc2nc(-c3ccc(F)cc3)cs2)n1,3.5µM*,x,x,u,3.5µM*,5.4µM*
Nc1nc(CSC(=S)N2CCOCC2)nc(Nc2ccc(F)cc2)n1,26%,3%,14µM*,u,u,u
C=CCc1cccc2cc(C(=O)Nc3ccc(F)cc3)c(=O)oc12,u,-4%,7%,u,u,-14%
Cc1cc(C)c2c(CN3CCC(C)CC3)cc(=O)oc2c1,u,x,x,u,u,15µM*
CN1/C(=C\C=C2/SC(=S)N(CC(=O)O)C2=O)C(C)(C)c2ccccc21,-6%,-16%,-22%,-5%,1%,17µM*
CC1CCCCN1CCCNc1ccc(C(CC(N)=O)NC(=O)Cc2cccc3ccccc23)cc1[N+](=O)[O-] (stereo not given),5%,x,x,1%,-1%,2%
Clc1cc(Br)ccc1OCCN1CCOCC1,-3%,-3%,-1%,1%,-4%,-13%
O=C(COc1ccccc1)Nc1cccc(-c2cn3cccnc3n2)c1,14%,x,x,-7%,u,15µM*
COc1cc(NC(=O)COC(=O)Cc2ccsc2)cc(OC)c1,-3%,x,x,0%,-10%,4%
Cc1cccc(N(C)C(=O)Cn2cnc3nc4c(cc3c2=O)CCCC4)c1,x,x,x,x,x,-4%
CCOC(=O)c1nc2sc3c(c2c(=O)[nH]1)CCC(C)C3 (stereo not given),-5%,x,x,1%,-2%,17µM*
O=c1nc(Nc2ccccc2)oc2ccccc12,2.8µM*,x,x,u,u,17µM*
O=C(Nc1ccccc1)Nc1cc(Cl)cc(Cl)c1,11%,2%,-9%,-1%,u,27µM*
COc1ccccc1/C=N/NC(=O)c1cccc2ccccc12,-1%,x,x,-2%,-3%,-2%
COc1cccc(/C=N/NC(=O)c2ccc(=O)n(C)c2)c1OC,2%,-2%,7%,4%,2%,-3%
CCOc1ccc2nc(SCCNS(=O)(=O)c3ccccc3)sc2c1,-1%,1%,-42%,1%,0%,u
N/C(Cc1ccc(Cl)cc1Cl)=N\OC(=O)Cc1ccc(Cl)cc1,0%,-3%,-7%[1.84 µM],3%,0%,-1%
CCN(CC)CCNC(=O)c1[nH]c2ccccc2c1Sc1ccc(Cl)cc1,x,x,x,x,x,2%

# Assay outcomes as filed in PubChem BioAssay.
